# How the values were obtained:
# Test in all cases: DAPPL (digital affinity profiling via proximity ligation, sequencing); 10 mM Tris-HCl pH 7.5, 50 mM NaCl, 1 mM DTT, 4% glycerol, room temperature, 30 min; GST-TFs on glutathione beads, 16-mer random dsDNA library, 0.1% formaldehyde crosslink after washing; high values mean tight binding
# FLI1 = biological target: T1, FLI1 (Homo sapiens, UniProt Q01543 1-452); conditions: protein: recombinant; tags: N-terminal GST; dsDNA, one strand shown
# T1 sequence: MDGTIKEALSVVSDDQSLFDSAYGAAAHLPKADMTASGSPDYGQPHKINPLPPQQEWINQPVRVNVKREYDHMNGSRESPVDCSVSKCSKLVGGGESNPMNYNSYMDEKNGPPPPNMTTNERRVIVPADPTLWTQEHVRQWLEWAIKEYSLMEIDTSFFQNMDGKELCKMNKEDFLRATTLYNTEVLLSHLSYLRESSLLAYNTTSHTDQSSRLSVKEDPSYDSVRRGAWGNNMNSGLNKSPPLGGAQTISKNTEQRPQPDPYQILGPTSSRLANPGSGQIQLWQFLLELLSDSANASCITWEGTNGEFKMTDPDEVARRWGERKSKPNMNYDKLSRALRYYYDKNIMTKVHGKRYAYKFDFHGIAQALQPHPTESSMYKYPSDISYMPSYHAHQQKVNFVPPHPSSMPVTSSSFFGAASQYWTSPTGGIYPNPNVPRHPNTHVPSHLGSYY
# Method in brief: (§1)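 GST fusions of human transcription factors were expressed in yeast and captured with glutathione beads. Once given DNA barcodes and pooled alongside a tag-only sample, they were incubated for 30 min at room temperature with 200 nmole of a random double-stranded 16-mer DNA library in Tris/NaCl/DTT/glycerol buffer, then washed, crosslinked (0.1% formaldehyde), proximity-ligated, PCR-amplified and sequenced on an Illumina NextSeq500. The binding signal of each hexamer is its read frequency for a factor divided by its frequency for the tag-only sample.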
# ELK1 = biological target: T2, ELK1 (Homo sapiens, UniProt P19419 1-428); conditions: protein: recombinant; tags: N-terminal GST; dsDNA, one strand shown
# T2 sequence: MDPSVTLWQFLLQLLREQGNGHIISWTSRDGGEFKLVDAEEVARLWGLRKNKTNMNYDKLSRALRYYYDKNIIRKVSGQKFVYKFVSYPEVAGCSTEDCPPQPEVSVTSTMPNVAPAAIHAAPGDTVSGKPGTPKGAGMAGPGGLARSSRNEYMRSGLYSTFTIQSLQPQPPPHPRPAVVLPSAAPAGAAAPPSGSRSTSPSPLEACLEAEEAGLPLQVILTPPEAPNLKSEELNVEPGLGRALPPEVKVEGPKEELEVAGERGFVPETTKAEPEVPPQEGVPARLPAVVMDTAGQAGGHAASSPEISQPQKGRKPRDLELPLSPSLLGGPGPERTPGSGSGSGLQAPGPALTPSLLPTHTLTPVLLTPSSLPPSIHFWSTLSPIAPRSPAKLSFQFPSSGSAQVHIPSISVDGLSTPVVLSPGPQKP
# Method in brief: as §1
# GABPA = biological target: T3, GABPA (Homo sapiens, UniProt Q06546 1-454); conditions: protein: recombinant; tags: N-terminal GST; dsDNA, one strand shown
# T3 sequence: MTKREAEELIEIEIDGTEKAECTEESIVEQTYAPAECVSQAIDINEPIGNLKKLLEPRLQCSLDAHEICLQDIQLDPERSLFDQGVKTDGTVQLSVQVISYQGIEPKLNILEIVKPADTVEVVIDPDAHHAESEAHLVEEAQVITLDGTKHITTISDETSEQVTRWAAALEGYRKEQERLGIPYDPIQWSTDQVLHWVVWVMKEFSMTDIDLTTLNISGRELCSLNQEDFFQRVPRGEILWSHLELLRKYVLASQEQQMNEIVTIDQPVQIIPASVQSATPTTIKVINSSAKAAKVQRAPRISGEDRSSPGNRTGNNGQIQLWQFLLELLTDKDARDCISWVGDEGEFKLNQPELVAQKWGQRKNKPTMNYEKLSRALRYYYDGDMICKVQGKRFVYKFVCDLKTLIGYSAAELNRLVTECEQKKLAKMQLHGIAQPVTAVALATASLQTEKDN
# Method in brief: as §1
# ERG = biological target: T4, ERG (Homo sapiens, UniProt P11308 1-479); conditions: protein: recombinant; tags: N-terminal GST; dsDNA, one strand shown
# T4 sequence: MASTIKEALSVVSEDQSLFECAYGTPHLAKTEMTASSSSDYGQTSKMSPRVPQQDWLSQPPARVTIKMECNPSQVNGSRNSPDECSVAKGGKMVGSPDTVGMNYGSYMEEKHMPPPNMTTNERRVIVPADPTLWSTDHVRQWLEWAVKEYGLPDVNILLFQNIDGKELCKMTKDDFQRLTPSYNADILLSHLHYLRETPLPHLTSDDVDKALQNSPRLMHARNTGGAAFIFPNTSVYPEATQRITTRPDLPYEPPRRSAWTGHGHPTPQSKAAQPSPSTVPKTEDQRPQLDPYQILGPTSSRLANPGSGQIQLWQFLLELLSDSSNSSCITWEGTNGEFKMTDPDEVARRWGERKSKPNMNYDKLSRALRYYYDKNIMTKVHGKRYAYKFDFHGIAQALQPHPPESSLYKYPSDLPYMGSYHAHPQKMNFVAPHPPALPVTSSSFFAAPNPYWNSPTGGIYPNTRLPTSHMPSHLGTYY
# Method in brief: as §1
# ELF1 = ELF1 (Homo sapiens, UniProt P32519 1-619); conditions: protein: recombinant; tags: N-terminal GST; dsDNA, one strand shown
# Sequence of ELF1 (P32519 whole entry): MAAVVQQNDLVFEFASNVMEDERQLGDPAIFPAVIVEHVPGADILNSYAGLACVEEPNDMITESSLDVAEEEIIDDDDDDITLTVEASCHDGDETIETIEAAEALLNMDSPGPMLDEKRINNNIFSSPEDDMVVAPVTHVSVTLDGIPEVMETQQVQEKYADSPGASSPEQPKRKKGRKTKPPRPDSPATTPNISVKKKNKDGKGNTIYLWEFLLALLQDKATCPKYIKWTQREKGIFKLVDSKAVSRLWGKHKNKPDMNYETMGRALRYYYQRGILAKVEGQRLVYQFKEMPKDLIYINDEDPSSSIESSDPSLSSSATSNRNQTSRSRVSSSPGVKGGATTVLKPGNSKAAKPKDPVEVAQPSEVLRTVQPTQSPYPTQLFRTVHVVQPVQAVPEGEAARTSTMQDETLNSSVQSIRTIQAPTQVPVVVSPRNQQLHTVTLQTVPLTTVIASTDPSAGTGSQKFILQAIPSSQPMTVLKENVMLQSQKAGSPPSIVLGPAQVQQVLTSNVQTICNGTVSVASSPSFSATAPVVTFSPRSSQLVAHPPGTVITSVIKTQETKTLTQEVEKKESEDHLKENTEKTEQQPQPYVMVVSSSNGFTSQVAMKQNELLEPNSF
# Method in brief: as §1
# EHF = biological target: T5, EHF (Homo sapiens, UniProt Q9NZC4 1-300); conditions: protein: recombinant; tags: N-terminal GST; dsDNA, one strand shown
# T5 sequence: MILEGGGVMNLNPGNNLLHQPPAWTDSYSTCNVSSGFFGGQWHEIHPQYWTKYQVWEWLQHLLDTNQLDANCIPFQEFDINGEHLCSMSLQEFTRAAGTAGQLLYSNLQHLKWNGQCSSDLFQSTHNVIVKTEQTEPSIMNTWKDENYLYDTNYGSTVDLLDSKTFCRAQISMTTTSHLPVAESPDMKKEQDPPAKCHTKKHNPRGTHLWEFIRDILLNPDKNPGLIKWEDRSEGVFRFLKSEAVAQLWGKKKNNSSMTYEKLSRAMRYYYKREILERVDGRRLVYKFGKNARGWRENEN
# Method in brief: as §1
# SPI1 = SPI1 (Homo sapiens, UniProt P17947 1-270); conditions: protein: recombinant; tags: N-terminal GST; dsDNA, one strand shown
# Method in brief: as §1
# SPIB = SPIB (Homo sapiens, UniProt Q01892 1-262); conditions: protein: recombinant; tags: N-terminal GST; dsDNA, one strand shown
# Sequence of SPIB (Q01892 whole entry): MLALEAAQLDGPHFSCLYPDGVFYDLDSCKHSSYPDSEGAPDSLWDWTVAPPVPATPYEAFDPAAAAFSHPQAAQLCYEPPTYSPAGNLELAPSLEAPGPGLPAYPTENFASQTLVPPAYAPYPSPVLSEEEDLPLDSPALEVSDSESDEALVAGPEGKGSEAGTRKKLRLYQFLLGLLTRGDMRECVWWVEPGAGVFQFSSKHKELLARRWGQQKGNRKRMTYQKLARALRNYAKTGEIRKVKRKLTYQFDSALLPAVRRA
# Method in brief: as §1
# ELK3 = biological target: T6, ELK3 (Homo sapiens, UniProt P41970 1-407); conditions: protein: recombinant; tags: N-terminal GST; dsDNA, one strand shown
# T6 sequence: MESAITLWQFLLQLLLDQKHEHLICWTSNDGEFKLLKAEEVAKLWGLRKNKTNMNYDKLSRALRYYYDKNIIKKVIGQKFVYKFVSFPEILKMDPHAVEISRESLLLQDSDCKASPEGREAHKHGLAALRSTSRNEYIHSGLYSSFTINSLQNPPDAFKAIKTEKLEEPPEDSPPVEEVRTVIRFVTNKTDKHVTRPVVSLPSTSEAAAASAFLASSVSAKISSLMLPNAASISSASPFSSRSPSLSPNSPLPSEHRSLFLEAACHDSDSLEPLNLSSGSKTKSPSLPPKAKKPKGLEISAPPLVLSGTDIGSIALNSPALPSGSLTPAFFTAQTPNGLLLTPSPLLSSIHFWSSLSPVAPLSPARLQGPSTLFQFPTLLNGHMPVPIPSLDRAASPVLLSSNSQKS
# Method in brief: as §1
# FEV = biological target: T7, FEV (Homo sapiens, UniProt Q99581 1-238); conditions: protein: recombinant; tags: N-terminal GST; dsDNA, one strand shown
# T7 sequence: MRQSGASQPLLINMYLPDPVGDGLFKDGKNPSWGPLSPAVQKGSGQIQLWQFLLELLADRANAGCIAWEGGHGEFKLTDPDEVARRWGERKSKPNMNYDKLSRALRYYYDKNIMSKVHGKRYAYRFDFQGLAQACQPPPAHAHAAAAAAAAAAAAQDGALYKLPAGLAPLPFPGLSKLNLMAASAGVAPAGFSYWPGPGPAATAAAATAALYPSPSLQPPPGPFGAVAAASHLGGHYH
# Method in brief: as §1
# ETV5 = ETV5 (Homo sapiens, UniProt P41161 1-510); conditions: protein: recombinant; tags: N-terminal GST; dsDNA, one strand shown
# Sequence of ETV5 (P41161 whole entry): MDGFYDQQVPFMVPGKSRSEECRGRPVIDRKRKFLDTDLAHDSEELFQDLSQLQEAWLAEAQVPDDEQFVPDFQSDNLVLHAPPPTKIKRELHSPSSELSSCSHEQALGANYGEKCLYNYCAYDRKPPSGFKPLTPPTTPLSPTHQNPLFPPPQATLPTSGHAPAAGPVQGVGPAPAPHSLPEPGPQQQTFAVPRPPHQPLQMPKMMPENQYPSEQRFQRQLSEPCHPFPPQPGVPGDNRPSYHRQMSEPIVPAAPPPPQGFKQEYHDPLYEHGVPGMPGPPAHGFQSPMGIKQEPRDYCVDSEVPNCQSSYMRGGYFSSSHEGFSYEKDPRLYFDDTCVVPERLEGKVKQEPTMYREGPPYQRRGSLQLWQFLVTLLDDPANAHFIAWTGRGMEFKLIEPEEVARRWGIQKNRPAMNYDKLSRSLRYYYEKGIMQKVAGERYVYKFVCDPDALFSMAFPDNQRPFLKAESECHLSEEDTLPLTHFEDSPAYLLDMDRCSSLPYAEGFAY
# Method in brief: as §1
# HSF1 = HSF1 (Homo sapiens, UniProt Q00613 1-529); conditions: protein: recombinant; tags: N-terminal GST; chain copies: 3; dsDNA, one strand shown
# Sequence of HSF1 (Q00613 whole entry): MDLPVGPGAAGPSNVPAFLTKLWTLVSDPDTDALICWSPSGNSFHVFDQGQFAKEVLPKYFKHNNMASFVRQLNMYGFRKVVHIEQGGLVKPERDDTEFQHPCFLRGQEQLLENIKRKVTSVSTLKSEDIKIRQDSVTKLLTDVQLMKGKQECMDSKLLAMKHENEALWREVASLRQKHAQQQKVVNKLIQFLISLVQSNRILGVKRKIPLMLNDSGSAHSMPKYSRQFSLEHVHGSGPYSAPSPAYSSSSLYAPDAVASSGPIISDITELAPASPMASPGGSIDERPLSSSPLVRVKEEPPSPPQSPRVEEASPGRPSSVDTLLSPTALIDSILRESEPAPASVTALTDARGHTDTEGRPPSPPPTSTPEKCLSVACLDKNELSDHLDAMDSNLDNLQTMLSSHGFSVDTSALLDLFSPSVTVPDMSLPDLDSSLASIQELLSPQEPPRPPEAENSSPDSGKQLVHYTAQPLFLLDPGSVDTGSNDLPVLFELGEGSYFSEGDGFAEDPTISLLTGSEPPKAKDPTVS
# Method in brief: as §1
# SPIC = biological target: T8, SPIC (Homo sapiens, UniProt Q8N5J4 1-248); conditions: protein: recombinant; tags: N-terminal GST; dsDNA, one strand shown
# T8 sequence: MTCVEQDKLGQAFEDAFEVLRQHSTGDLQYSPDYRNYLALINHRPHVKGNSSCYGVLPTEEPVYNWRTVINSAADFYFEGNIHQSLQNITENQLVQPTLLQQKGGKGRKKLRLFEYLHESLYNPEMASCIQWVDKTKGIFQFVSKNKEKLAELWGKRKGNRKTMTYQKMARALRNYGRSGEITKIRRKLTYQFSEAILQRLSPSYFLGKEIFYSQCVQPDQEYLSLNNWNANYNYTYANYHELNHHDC
# Method in brief: as §1
# ELF4 = ELF4 (Homo sapiens, UniProt Q99607 1-663); conditions: protein: recombinant; tags: N-terminal GST; dsDNA, one strand shown
# Sequence of ELF4 (Q99607 whole entry): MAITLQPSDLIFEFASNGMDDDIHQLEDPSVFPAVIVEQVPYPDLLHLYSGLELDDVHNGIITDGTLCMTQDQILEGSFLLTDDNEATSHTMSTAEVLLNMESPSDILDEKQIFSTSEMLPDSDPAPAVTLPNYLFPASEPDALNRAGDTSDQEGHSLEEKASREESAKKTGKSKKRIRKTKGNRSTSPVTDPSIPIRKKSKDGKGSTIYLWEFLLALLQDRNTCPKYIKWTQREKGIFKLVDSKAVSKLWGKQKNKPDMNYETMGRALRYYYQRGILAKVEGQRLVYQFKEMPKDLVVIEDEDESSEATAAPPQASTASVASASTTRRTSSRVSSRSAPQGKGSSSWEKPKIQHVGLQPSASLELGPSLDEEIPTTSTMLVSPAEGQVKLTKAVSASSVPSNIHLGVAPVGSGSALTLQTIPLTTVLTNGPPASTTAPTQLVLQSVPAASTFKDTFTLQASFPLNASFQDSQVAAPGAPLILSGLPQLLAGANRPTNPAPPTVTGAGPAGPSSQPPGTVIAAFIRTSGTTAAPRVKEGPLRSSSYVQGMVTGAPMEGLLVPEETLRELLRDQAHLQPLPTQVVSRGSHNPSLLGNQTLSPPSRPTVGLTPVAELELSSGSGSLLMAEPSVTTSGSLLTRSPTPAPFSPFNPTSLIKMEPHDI
# Method in brief: as §1
# ELK4 = biological target: T9, ELK4 (Homo sapiens, UniProt P28324-2 1-405); conditions: protein: recombinant; tags: N-terminal GST; dsDNA, one strand shown
# T9 sequence: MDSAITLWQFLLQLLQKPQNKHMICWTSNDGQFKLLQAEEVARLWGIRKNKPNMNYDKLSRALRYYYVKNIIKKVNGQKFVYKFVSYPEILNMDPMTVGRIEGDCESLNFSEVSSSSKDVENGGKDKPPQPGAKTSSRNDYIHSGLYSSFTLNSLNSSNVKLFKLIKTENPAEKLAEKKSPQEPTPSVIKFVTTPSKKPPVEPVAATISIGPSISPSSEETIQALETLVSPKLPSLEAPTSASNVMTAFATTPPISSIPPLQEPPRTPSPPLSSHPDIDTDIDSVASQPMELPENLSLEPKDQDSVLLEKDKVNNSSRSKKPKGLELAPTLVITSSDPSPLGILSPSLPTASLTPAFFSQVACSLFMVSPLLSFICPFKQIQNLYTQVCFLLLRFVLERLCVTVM
# Method in brief: as §1
# ETV2 = biological target: T10, ETV2 (Homo sapiens, UniProt O00321 1-342); conditions: protein: recombinant; tags: N-terminal GST; dsDNA, one strand shown
# T10 sequence: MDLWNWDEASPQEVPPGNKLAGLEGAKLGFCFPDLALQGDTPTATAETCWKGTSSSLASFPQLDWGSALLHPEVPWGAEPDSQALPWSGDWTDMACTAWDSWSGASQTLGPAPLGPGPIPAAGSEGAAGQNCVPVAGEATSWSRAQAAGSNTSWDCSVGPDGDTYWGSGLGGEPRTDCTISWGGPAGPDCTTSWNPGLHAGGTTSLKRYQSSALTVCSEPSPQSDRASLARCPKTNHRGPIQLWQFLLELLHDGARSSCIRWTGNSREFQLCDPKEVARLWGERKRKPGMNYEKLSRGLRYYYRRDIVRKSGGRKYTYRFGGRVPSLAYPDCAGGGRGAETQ
# Method in brief: as §1
# ELF3 = biological target: T11, ELF3 (Homo sapiens, UniProt P78545 1-371); conditions: protein: recombinant; tags: N-terminal GST; dsDNA, one strand shown
# T11 sequence: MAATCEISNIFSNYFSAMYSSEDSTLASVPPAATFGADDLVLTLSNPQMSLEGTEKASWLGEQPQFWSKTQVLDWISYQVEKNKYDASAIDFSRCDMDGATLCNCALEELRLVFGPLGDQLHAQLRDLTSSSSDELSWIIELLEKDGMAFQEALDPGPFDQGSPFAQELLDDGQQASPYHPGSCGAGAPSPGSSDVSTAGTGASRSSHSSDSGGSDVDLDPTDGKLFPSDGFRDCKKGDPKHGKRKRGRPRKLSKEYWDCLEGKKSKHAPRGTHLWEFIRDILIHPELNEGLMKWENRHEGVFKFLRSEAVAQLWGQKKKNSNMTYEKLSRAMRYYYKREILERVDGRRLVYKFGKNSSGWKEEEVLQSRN
# Method in brief: as §1
# ETV1 = ETV1 (Homo sapiens, UniProt P50549 1-477); conditions: protein: recombinant; tags: N-terminal GST; dsDNA, one strand shown
# Sequence of ETV1 (P50549 whole entry): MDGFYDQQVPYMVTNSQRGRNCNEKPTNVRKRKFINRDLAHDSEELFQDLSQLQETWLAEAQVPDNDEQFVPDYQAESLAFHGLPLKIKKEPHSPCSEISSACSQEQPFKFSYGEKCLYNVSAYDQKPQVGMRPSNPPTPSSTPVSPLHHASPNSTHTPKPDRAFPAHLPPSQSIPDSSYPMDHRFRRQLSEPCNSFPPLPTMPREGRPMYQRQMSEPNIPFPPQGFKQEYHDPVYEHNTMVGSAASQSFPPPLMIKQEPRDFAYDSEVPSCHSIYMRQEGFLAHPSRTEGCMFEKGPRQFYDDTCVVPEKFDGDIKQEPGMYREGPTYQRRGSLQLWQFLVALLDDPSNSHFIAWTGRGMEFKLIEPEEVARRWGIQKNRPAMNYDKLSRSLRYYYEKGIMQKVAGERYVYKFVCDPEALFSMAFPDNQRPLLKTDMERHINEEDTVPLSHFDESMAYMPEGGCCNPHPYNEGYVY
# Method in brief: as §1
sequence,measurement,setting,value
GCAACT,binding signal,FLI1,"1.22 fold enrichment (6-mer frequency, TF over GST control)"
same,binding signal,ELK1,"1.19 fold enrichment (6-mer frequency, TF over GST control)"
same,binding signal,GABPA,"1.19 fold enrichment (6-mer frequency, TF over GST control)"
same,binding signal,ERG,"1.33 fold enrichment (6-mer frequency, TF over GST control)"
same,binding signal,ELF1,"1.29 fold enrichment (6-mer frequency, TF over GST control)"
same,binding signal,EHF,"1.2 fold enrichment (6-mer frequency, TF over GST control)"
same,binding signal,SPI1,"1.23 fold enrichment (6-mer frequency, TF over GST control)"
same,binding signal,SPIB,"1.22 fold enrichment (6-mer frequency, TF over GST control)"
same,binding signal,ELK3,"1.14 fold enrichment (6-mer frequency, TF over GST control)"
same,binding signal,FEV,"1.27 fold enrichment (6-mer frequency, TF over GST control)"
same,binding signal,ETV5,"1.2 fold enrichment (6-mer frequency, TF over GST control)"
same,binding signal,HSF1,"1.05 fold enrichment (6-mer frequency, TF over GST control)"
same,binding signal,SPIC,"1.3 fold enrichment (6-mer frequency, TF over GST control)"
same,binding signal,ELF4,"1.2 fold enrichment (6-mer frequency, TF over GST control)"
same,binding signal,ELK4,"1.2 fold enrichment (6-mer frequency, TF over GST control)"
same,binding signal,ETV2,"1.04 fold enrichment (6-mer frequency, TF over GST control)"
same,binding signal,ELF3,"1.12 fold enrichment (6-mer frequency, TF over GST control)"
same,binding signal,ETV1,"1.25 fold enrichment (6-mer frequency, TF over GST control)"

# From PMC7862700, “An all-to-all approach to the identification of sequence-specific readers for epigenetic DNA modifications on cytosine”
